# High-throughput results deposited in PubChem BioAssay by National Center for Advancing Translational Sciences (NCATS).
# Sampled rows, rich in hits. Any-hit rate of the full collection: about 7.6%.
# KB-V1 cytotox: qHTS assay for MDR1-selective chemotherapeutics: Primary screen using the drug-selected MDR subline cells KB-V1. KB-V1 MDR cells viability, CellTiter-Glo, 72 h. Potency, µM (top dose mostly 46.1 µM), hits mostly cytotoxic. hit rate 3.4% among 400,000. AID 1347076, 2019; note: potency is the fitted concentration of half-maximal effect; % is set by controls: 0 for no effect and ±100 for the full control effect; nearly all actives have a fitted effect of over 60% in size
#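 Cells of the MDR subline KB-V1 are plated, dosed with compound at multiple concentrations, and incubated 72 h at 37 degrees C; CellTiter-Glo is then added and luminescence read after 10 min.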
# KB-3-1 cytotox: qHTS assay for MDR1-selective chemotherapeutics: Primary screen using the parental adenocarcinoma cell KB-3-1; KB-3-1 viability, CellTiter-Glo ATP luminescence, 72 h; Potency, µM (doses to about 46.1 µM), usual class: cytotoxic; hit rate 1.4% among 400,000; note: potency is the fitted concentration of half-maximal effect; % is set by controls: 0 for no effect and ±100 for the full control effect; nearly all actives have a fitted effect of over 60% in size
#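 Here the drug-naive KB-3-1 line serves as comparator for MDR sub-line selectivity; cells received compound titrations, 72 h at 37 °C, then CellTiter-Glo readout.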
# KCNH2 WT inh: qHTS for Inhibitors of KCHN2 3.1: Wildtype qHTS; Voltage-gated inwardly rectifying potassium channel KCNH2 (Homo sapiens), Q12809; activity change, % at 1.84 µM; U2OS, BacMam KCNH2, thallium flux FluxOr; active compounds read low; hit rate 0.37% among 340,000; AID 720551, 2013;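 active = maximum activity change below -70%; inconclusive = maximum activity change between -70% and -50%; inactive = maximum activity change above -50%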; note: % is set by controls: 0 for no effect and ±100 for the full control effect
# Target sequence (Q12809 whole entry, looked up): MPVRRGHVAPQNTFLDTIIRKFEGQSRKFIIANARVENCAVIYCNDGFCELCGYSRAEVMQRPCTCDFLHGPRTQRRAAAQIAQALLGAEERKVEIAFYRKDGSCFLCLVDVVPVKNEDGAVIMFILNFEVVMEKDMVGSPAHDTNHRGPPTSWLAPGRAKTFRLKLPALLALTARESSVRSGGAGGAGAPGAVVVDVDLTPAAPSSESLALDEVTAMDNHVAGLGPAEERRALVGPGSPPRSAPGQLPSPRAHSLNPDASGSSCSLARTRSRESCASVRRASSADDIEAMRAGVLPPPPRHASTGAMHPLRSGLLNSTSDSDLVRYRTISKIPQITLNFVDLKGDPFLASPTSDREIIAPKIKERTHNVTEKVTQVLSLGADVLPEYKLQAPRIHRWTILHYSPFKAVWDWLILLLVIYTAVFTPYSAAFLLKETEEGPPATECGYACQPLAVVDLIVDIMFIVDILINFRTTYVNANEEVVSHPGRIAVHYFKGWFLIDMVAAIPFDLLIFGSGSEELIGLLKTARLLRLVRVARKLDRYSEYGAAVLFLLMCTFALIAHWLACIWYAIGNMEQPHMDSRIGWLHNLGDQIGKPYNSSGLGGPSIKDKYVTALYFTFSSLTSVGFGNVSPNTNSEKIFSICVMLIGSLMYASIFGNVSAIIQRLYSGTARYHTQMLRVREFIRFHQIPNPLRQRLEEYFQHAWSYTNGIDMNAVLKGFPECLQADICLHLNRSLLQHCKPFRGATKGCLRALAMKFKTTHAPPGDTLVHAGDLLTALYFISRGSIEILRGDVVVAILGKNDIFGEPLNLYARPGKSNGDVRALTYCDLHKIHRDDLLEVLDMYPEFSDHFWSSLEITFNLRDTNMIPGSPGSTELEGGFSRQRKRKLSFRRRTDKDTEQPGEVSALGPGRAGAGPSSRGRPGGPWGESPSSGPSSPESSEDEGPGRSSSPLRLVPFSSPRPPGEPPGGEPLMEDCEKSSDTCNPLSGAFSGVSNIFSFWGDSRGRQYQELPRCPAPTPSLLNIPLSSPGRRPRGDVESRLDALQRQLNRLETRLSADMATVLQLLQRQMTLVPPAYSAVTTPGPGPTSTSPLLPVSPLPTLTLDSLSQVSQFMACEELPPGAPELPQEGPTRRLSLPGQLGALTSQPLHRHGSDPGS
#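 U2OS cells were transduced with wild-type KCNH2 virus (2.03 x 10^8 / mL) for 4 h at room temperature, then cultured overnight at 37 C. Thallium flux was read with FluxOr dye. Rate constants were normalized to DMSO controls.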
# KCNH2 3.1 inh: qHTS for Inhibitors of KCHN2 3.1: Mutant qHTS; activity change, % (tested at about 1.8 µM); hit rate 0.95% among 340,000; Potassium voltage-gated channel subfamily H member 2, brain isoform KCNH2 3.1 (human); U2OS KCNH2 3.1, thallium flux FluxOr; active compounds read low; AID 720553, 2013;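 active = maximum activity change below -70%; inconclusive = maximum activity change from -70% to -50%; inactive = maximum activity change above -50%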;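 note: thallium influx rate constant from kinetic fluorescence after stimulation buffer; % is set by controls: 0 for no effect and ±100 for the full control effect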
#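 Normalized rate constant (relative to positive and negative DMSO controls) derived from a 2 min kinetic fluorescence read after stimulation; U2OS cells expressing the 3.1 isoform via virus at 1.77 x 10^8 /mL.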
# SW480 rereplic: A quantitative high throughput screen for small molecules that induce DNA re-replication in SW480 colon adenocarcinoma cells | hit rate 1.8% among 340,000 | Potency, µM (series often up to 46.1 µM), for the others: at the highest dose re-replication activation, most hits filed as activators | SW480 DNA re-replication, Hoechst DNA content imaging, 48 h | AID 624297, 2012; note: potency is the fitted concentration of half-maximal effect; % of control where 0% means no effect; nearly all actives have a fitted effect of over 55% in size
#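 SW480 cells exposed to compounds for 48 hr at 37 C, 5% CO2, then Hoechst-stained 40 min. Nuclear DNA content imaged by fluorescence scanning (405 nm excitation, 500-530 nm emission); re-replication scored as increased high-intensity nuclei.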
# MCF10A rerep: A quantitative high throughput screen for small molecules that induce DNA re-replication in MCF 10a normal breast cells; hit rate 2.9% among 350,000; Potency, µM (titrated, usually from 46.1 µM), without a hit: top-dose activity, positive = re-replication, actives largely listed as activators; MCF 10A DNA re-replication, Hoechst nuclear intensity, 48 h; note: potency is the fitted concentration of half-maximal effect; % of control where 0% means no effect; nearly all actives have a fitted effect of over 50% in size
# * marks the source's active call; other numbers are inactive results; i = inactive; ? = inconclusive; nt = no result given; + = active, no number; [ ] = dose if it differs, or a comment. Unless noted, calls come from the whole dose curve; as a rule, active = well fitted curve in the direction sought with a large enough effect; inconclusive = small, poorly fitted or top-dose-only effect, or another doubt; inactive = no such curve, though single readings can be large; an effect the other way counts as inactive or inconclusive.
SMILES,KB-V1 cytotox,KB-3-1 cytotox,KCNH2 WT inh,KCNH2 3.1 inh,SW480 rereplic,MCF10A rerep
CCOc1ccc(CCNC(=O)c2cc3cccc4c3n2CCS4)cc1,i,i,nt,nt,nt,nt
CCOc1cc(/C=N/NC(=O)CN(CCc2ccccc2)S(=O)(=O)c2ccc(NC(C)=O)cc2)ccc1O,?,i,2,0,-3%,1%
CC1(C)CC2(CCO1)OC(=O)CC2C(=O)Nc1ccccc1Cl (stereo not drawn),i,i,nt,19,-94%,?
O=C(Nc1ccc(Cc2ccncc2)cc1)c1ccc([N+](=O)[O-])o1,i,?,-14,-34,5.2µM*,3.7µM*
CO/N=C(/CNC(=O)c1ccccc1Cl)c1ccc(Cl)cc1,23µM*,i,-28,-13,-73%,-2%
COc1ccc(CCNC(=O)Cn2c(=O)cc(C(F)(F)F)c3c(C)nn(C)c32)cc1OC,i,i,nt,nt,nt,nt
COc1ccccc1NC(=O)CSCc1nc2ccccc2[nH]1,21µM*,i,-13,9,-55%,0%
CCCCn1c(=N)n(CC(O)COc2cccc(C)c2)c2ccccc21 (stereo not drawn),21µM*,21µM*,30,-42,?,21%
Cc1cc(C)cc(N2C(=O)CC(N3CCOCC3)C2=O)c1 (stereo not drawn),i,i,-2,-10,22%,18µM*
CCOc1ccc(CCNC(=O)Cn2c(=O)oc3ccccc32)cc1OCC,18µM*,i,20,nt,-3%,-4%
COc1ccc(C(=O)C(CN2CCOCC2)c2ccccc2)cc1 (stereo not drawn),?,?,8,4,-2%,?
COc1ccc(-c2cc(-c3nnc(COC(=O)C4CC4C)o3)c3ccccc3n2)cc1OC (stereo not drawn),?,i,-21,-5,16µM*,?
CC(C)c1ccc(NC(=O)C2CC3CCC2C3)cc1 (stereo not drawn),i,i,-3,1,?,?
O=C(Nc1ccccc1)/C(=C/c1ccc([N+](=O)[O-])cc1)NC(=O)c1ccco1,i,i,23,-24,-12%,-2%
O=C(CN(Cc1ccccc1)C(=O)c1cc2c(s1)CCC2)NCc1cccs1,2.9µM*,?,5,-5,17%,14%
Cc1ccc(NC(=O)CS(=O)CC(=O)NCCCc2ccccc2)cc1Cl (stereo not drawn),i,i,-6,-5,7.3µM*,?
CCOc1ccccc1-n1c(SCC(=O)Nc2ccc(CC)cc2)nc2n[nH]c(C)c2c1=N,?,18µM*,-7,-5,-2%,8.2µM*
Cc1cccc(N2C(S)=C(C#N)C(=O)NC2c2ccco2)c1 (stereo not drawn),?,i,-2,13,-1%,?
O=C(NCc1ccccc1)C(c1ccccc1)N(Cc1cccs1)C(=O)c1cnccn1 (stereo not drawn),23µM*,i,4,-1,11%,?
CSc1ncc(-c2ccc(Cl)cc2)[nH]1,i,i,-1,6,?,0%
COC(=O)c1[nH]c2ccc(C)cc2c1NC(=O)C(C)N1CCN(C2CCCCC2)CC1 (stereo not drawn),i,i,-44,?,-4%,-3%
COc1ccc(C(=O)NCCCN2CCOCC2)cc1OC,i,i,-13,-4,-3%,-1%
O=c1c2ccccc2oc2cc(NCCCN3CCOCC3)ccc12,i,i,8,9,?,16µM*
CCN1C/C(=C/c2ccc(N3CCOCC3)cc2)C(=O)/C(=C/c2ccc(N3CCOCC3)cc2)C1,18µM*,?,-2,-23,16µM*,23µM*
Cc1ccc(NC(=S)Nc2cccc3cnccc23)c(C)c1,?,i,1,3,-2%,?
SMILES,KB-V1 cytotox,KB-3-1 cytotox,KCNH2 WT inh,KCNH2 3.1 inh,SW480 rereplic,MCF10A rerep
O=C(CCCCCn1c(=S)[nH]c2ccc(N3CCOCC3)cc2c1=O)NCc1ccccc1,i,i,-3,1,-3%,22%
Cn1c(SCC(=O)N2CCCC2)nnc1-c1cnccn1,i,i,-7,13,-1%,3%
COc1cccc(C2C(C#N)=C(N)Oc3cc(N)ccc32)c1OC (stereo not drawn),i,i,-1,2,1%,7%
CN(C)c1ccc(/C=[N+]2\C(=O)CC(=O)NC2=O)cc1,i,i,nt,nt,nt,nt
Cc1nc(SC(C)C(=O)NCC2CCCO2)c2cc(-c3ccccc3)sc2n1 (stereo not drawn),?,?,8,-12,?,12µM*
CCCCCCCCN1C(=O)[C@H](CC(=O)NCc2cccc(C(F)(F)F)c2)C[C@@]2(C(=O)OC)CCCCC=C12,16µM*,?,nt,nt,nt,nt
COc1ccc(C(=O)Nc2cc(C)c(NC(=O)c3ccccn3)cn2)cc1,i,i,3,-24,1%,-7%
CCOC(=O)C1(C(F)(F)F)N=C(C(F)(F)F)Nc2ccc(F)cc21 (stereo not drawn),?,i,2,8,13µM*,-2%
CCOc1cc(/C=C(/C#N)C(=O)Nc2ccc(O)cc2)cc(Br)c1O,?,1µM*,2,-7,2.1µM*,0.18µM*
CNc1cc([N+](=O)[O-])ccc1OCc1ccccc1,i,i,-32,7,-5%,11%
Cc1cc(C)c(C)c(S(=O)(=O)N2CCC(C(=O)N3CCCCCCC3)CC2)c1C,i,i,?,2,-1%,?
O=c1cc(O)c2c(=O)n(Cc3ccccc3)c3ccccc3c2o1,6.5µM*,i,2,4,12%,?
CCCc1cc(-c2nc(N)ncc2-c2ccc3c(c2)OCCCO3)c(O)cc1OC,2.9µM*,i,-7,-3,?,?
CCn1c(COc2ccccc2)nnc1SCC(=O)Nc1cc(C)ccc1OC,15µM*,i,-4,1,-1%,-2%
COc1cccc(C(c2c(C)[nH]n(-c3ccccc3)c2=O)c2c(C)[nH]n(-c3ccccc3)c2=O)c1OC,i,i,-2,-1,1%,6.5µM*
CCCCNC(=O)C1(C)CCCCN1Cc1ccc(OCc2ccccc2)cc1 (stereo not drawn),15µM*,?,nt,nt,nt,nt
Cc1cc(C)nc(NS(=O)(=O)c2ccc(NC(=O)COc3ccccc3F)cc2)n1,i,i,8,11,-4%,0%
O=C(Nc1ccc(Br)cc1)c1cccc(S(=O)(=O)Nc2cnc3ccccc3c2)c1,i,i,-8,-29,2%,?
CC(C)(C)c1ccc(Cn2nnc3c(=O)[nH]c(C4CCN(C(=O)c5ccco5)CC4)nc32)cc1,i,?,12,-13,-3%,13%
COc1cc(Cl)c(CNC[C@H]2O[C@@H](n3cnc4c(N)ncnc43)[C@H](O)[C@@H]2O)c(Cl)c1O,i,i,-4,8,-8%,7.3µM*
